# Test results from PubChem BioAssay (EPA / NIEHS).
# Records with an inconclusive call do not appear. Some structures have more than one record in an assay (separate samples or runs), and their calls can disagree. Calls of active or inactive are those of the source. Rule for the calls, unless noted: active = hit-call score of the fitted dose curve at least 0.9, where 1 is the maximum; inconclusive = response in the unintended direction; inactive = score below 0.9.
# Key:
# [1] = CPHEA_Stoker_NIS_Cytotoxicity: Cytotoxicity Assessment for CPHEA's Radioactive Iodide Uptake (RAIU) Assay for Sodium/Iodide Symporter (NIS) Inhibition, Stoker and Laws Labs (AID 2283897);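 for AC50: active means loss of ATP signal versus DMSO meaning cytotoxicity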
# Method in brief: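 hNIS-HEK293T-EPA cells, human NIS expressed in HEK293T, treated 2 h with chemicals (0.001–100 uM, 0.5% final DMSO). ATP content read by CellTiter-Glo luminescence; loss of signal analysed relative to DMSO.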
# [2] = tested on: Sodium/Iodide Symporter (NIS), SLC5A5 (gene 6528); experiment: CPHEA_Stoker_NIS_Inhibition_RAIU: CPHEA's Radioactive Iodide Uptake (RAIU) Assay for Sodium/Iodide Symporter (NIS) Inhibition, Stoker and Laws Labs (AID 2283841)
# Method in brief: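 hNIS-HEK293T-EPA cells incubated 2 h at room temperature with compound (0.001–100 uM, 0.5% DMSO) and 329 pM final 125I in HBSS/10 mM HEPES, pH 7.4. Intracellular 125I counted; normalised to DMSO maximal uptake, triplicate, three biological replicates.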
# [3] = CEETOX_H295R_11DCORT_noMTC: CeeTox H295R High-throughput Steroidogenesis Assay for 11-Deoxycortisol (11DCORT), maximum tolerated concentration (MTC) filtered results only (AID 2283911; active = hit-call score of the fitted dose curve at least 0.9, where 1 is the maximum; inactive = score below 0.9); settings: actives raise or lower the signal
# Method in brief: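 H295R, OECD 456-based; 10 uM forskolin 48 h → compound (0.1% DMSO) 48 h → medium extracted, 11DCORT by LC-MS/MS. Gain/loss vs DMSO control, all concentrations kept regardless of MTT viability.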
# [4] = CEETOX_H295R_OHPREG_noMTC: CeeTox H295R High-throughput Steroidogenesis Assay for OH-Pregnenolone (OHPREG), maximum tolerated concentration (MTC) filtered results only (AID 2283912; active = hit-call score of the fitted dose curve at least 0.9, where 1 is the maximum; inactive = score below 0.9); settings: actives raise or lower the signal
# Method in brief: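 Medium 17alpha-hydroxypregnenolone quantified by reverse-phase HPLC-MS/MS after 48 h chemical exposure of forskolin-prestimulated (10 uM, 48 h) H295R, 0.1% DMSO final. Fitting bidirectional relative to DMSO; no maximum-tolerated-concentration filtering applied.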
# [5] = CEETOX_H295R_OHPROG_noMTC: CeeTox H295R High-throughput Steroidogenesis Assay for OH-Progesterone (OHPROG), maximum tolerated concentration (MTC) filtered results only (AID 2283914; active = hit-call score of the fitted dose curve at least 0.9, where 1 is the maximum; inactive = score below 0.9); settings: actives raise or lower the signal
# Method in brief: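 After 48 h forskolin (10 uM) prestimulation, H295R adrenal cells received test chemical in 0.1% DMSO for 48 h. Medium 17alpha-hydroxyprogesterone was MTBE-extracted and measured by HPLC-MS/MS; gain or loss relative to DMSO, no MTT-based MTC filtering.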
# [6] = CEETOX_H295R_ANDR_noMTC: CeeTox H295R High-throughput Steroidogenesis Assay for Androstenedione (ANDR), maximum tolerated concentration (MTC) filtered results only (AID 2283915; active = hit-call score of the fitted dose curve at least 0.9, where 1 is the maximum; inactive = score below 0.9); settings: actives raise or lower the signal
# Method in brief: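 Androstenedione secreted into medium was measured by LC-MS/MS after MTBE extraction. Human adrenal H295R cells received 10 uM forskolin for 48 h before 48 h chemical exposure (0.1% DMSO). Gain or loss fitted against DMSO, including concentrations above the MTT-derived MTC.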
# [7] = CEETOX_H295R_CORTISOL_noMTC: CeeTox H295R High-throughput Steroidogenesis Assay for Cortisol, maximum tolerated concentration (MTC) filtered results only (AID 2283916; active = hit-call score of the fitted dose curve at least 0.9, where 1 is the maximum; inactive = score below 0.9); settings: actives raise or lower the signal
# Method in brief: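 Cortisol secretion measured by LC-MS/MS after 48 h chemical treatment (final 0.1% DMSO) of forskolin-primed (10 uM, 48 h) H295R cells; gain or loss fitted relative to DMSO, without maximum-tolerated-concentration filtering.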
# [8] = CEETOX_H295R_CORTIC_noMTC: CeeTox H295R High-throughput Steroidogenesis Assay for Corticosterone (CORTIC), maximum tolerated concentration (MTC) filtered results only (AID 2283917; active = hit-call score of the fitted dose curve at least 0.9, where 1 is the maximum; inactive = score below 0.9); settings: actives raise or lower the signal
# Method in brief: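 Human adrenal H295R cells were prestimulated 48 h with 10 uM forskolin, then exposed 48 h to chemical in 0.1% DMSO. Medium corticosterone was MTBE-extracted and quantified by HPLC-MS/MS; bidirectional fits versus DMSO, concentrations not MTC-filtered.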
# [9] = CEETOX_H295R_DOC_noMTC: CeeTox H295R High-throughput Steroidogenesis Assay for DOC, maximum tolerated concentration (MTC) filtered results only (AID 2283918; active = hit-call score of the fitted dose curve at least 0.9, where 1 is the maximum; inactive = score below 0.9); settings: actives raise or lower the signal
# Method in brief: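 11-Deoxycorticosterone secreted by human adrenal H295R cells quantified by HPLC-MS/MS after 48 h chemical exposure (0.1% DMSO), following 48 h 10 uM forskolin prestimulation. Concentrations not filtered by MTT-derived MTC; bidirectional fitting.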
# [10] = CEETOX_H295R_ESTRADIOL_noMTC: CeeTox H295R High-throughput Steroidogenesis Assay for Estradiol, maximum tolerated concentration (MTC) filtered results only (AID 2283919; active = hit-call score of the fitted dose curve at least 0.9, where 1 is the maximum; inactive = score below 0.9); settings: actives raise or lower the signal
# Method in brief: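 Readout: dansyl-derivatized estradiol quantified by LC-MS/MS in medium from H295R cells dosed 48 h (0.1% DMSO) following 48 h forskolin (10 uM) prestimulation. Gain or loss of signal fitted against DMSO; no MTC filtering applied.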
# [11] = CEETOX_H295R_PROG_noMTC: CeeTox H295R High-throughput Steroidogenesis Assay for Progesterone (PROG), maximum tolerated concentration (MTC) filtered results only (AID 2283920; active = hit-call score of the fitted dose curve at least 0.9, where 1 is the maximum; inactive = score below 0.9); settings: actives raise or lower the signal
# Method in brief: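 Progesterone secreted into medium was measured by HPLC-MS/MS after MTBE extraction, following 48 h chemical exposure (0.1% DMSO) of forskolin-prestimulated (10 uM, 48 h) H295R adrenal cells. Gain or loss fitted against DMSO; no MTC filtering.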
# [12] = CEETOX_H295R_ESTRONE_noMTC: CeeTox H295R High-throughput Steroidogenesis Assay for Estrone, maximum tolerated concentration (MTC) filtered results only (AID 2283921; active = hit-call score of the fitted dose curve at least 0.9, where 1 is the maximum; inactive = score below 0.9); settings: actives raise or lower the signal
# Method in brief: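 Estrone in spent medium, quantified by tandem MS following dansyl chloride derivatization, after 48 h chemical exposure (0.1% DMSO) of forskolin-prestimulated (10 uM, 48 h) H295R cells; concentrations not MTC-filtered, bidirectional fit against DMSO.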
# [13] = CEETOX_H295R_TESTO_noMTC: CeeTox H295R High-throughput Steroidogenesis Assay for Testosterone (TESTO), maximum tolerated concentration (MTC) filtered results only (AID 2283924; active = hit-call score of the fitted dose curve at least 0.9, where 1 is the maximum; inactive = score below 0.9); settings: actives raise or lower the signal
# Method in brief: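 Medium testosterone, measured by HPLC-MS/MS after liquid-liquid extraction, was fitted in both directions relative to DMSO without MTC filtering. Adrenal H295R cells received 48 h chemical exposure (0.1% DMSO final) after 48 h forskolin (10 uM) prestimulation; viability by MTT.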
# [14] = target: Thyroid hormone receptor alpha (Rattus norvegicus) + Thyroid hormone receptor beta (Rattus norvegicus) (UniProt P18113+P63059); experiment: TOX21_TR_LUC_GH3_Agonist_Followup: Tox21 GH3 Thyroid Hormone Receptor Agonism Luciferase Follow-Up Assay (AID 2283939)
# Thyroid hormone receptor alpha (Rattus norvegicus) + Thyroid hormone receptor beta (Rattus norvegicus), sequence (P63059 whole entry, looked up): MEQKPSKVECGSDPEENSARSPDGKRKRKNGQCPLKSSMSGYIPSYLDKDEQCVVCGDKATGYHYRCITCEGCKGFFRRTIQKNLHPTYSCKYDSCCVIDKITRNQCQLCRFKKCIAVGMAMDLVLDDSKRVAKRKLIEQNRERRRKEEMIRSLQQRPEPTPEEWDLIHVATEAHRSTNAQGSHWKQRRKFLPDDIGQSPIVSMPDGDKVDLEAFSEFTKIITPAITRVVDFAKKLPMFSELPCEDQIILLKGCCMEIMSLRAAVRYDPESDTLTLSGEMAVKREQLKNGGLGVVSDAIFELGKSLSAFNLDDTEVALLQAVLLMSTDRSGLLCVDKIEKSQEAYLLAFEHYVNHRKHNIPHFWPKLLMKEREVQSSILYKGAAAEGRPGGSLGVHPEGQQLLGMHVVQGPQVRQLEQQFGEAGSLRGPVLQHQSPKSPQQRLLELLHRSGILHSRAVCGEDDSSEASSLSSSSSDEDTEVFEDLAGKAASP
# Thyroid hormone receptor alpha (Rattus norvegicus) + Thyroid hormone receptor beta (Rattus norvegicus), sequence (P18113 whole entry, looked up): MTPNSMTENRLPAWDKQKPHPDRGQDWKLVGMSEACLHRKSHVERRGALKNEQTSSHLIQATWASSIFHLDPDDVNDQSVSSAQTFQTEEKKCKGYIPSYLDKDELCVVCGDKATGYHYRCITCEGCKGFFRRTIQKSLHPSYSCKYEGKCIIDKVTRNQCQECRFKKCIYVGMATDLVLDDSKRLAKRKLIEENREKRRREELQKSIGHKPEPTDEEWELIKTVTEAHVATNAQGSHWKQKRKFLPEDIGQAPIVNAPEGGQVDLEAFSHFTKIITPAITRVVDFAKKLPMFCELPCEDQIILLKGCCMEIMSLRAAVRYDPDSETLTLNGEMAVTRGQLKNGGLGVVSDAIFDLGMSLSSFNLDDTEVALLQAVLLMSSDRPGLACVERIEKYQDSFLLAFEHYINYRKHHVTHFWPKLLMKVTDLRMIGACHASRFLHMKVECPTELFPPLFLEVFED
# Method in brief: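 Agonist-mode confirmatory run: 15 concentrations (5 nM to 92 uM final) on GH3 rat pituitary cells, 24 h at 37C/5% CO2, T3 as positive control. Luminescence read with ONE-Glo after 30 min.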
# [15] = target: THRA (gene 7067) (UniProt P10827); experiment: TOX21_TRA_COA_Agonist_Followup_ratio: Tox21 Thyroid Hormone Receptor alpha Agonism through Coactivator Recruitment Follow-Up Assay, Ratio (AID 2283948; active = hit-call score of the fitted dose curve at least 0.9, where 1 is the maximum; inactive = score below 0.9)
# THRA (gene 7067), sequence (P10827 whole entry, looked up, the tested form may be a part): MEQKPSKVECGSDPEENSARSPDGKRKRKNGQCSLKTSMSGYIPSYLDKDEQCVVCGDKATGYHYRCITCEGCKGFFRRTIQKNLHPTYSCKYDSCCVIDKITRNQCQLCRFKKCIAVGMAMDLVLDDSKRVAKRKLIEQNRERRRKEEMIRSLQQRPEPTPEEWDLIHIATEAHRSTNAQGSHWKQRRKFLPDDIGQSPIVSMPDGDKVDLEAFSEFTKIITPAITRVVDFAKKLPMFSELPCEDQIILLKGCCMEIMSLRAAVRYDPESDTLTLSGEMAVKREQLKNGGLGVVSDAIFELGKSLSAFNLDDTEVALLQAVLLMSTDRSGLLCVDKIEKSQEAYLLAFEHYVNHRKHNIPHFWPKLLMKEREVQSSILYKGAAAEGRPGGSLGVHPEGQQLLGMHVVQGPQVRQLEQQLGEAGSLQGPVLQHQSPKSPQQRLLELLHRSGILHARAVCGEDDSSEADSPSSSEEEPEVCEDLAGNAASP
# Method in brief: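 GST-TRa LBD 2.5 nM + 0.10% BSA + cpd; add fluorescein-SRC-2 200 nM, Tb-anti-GST 2 nM. TR-FRET ex 340, em 520/495 ratio. Norm: DMSO 0%, T3 100%; gain-of-signal fit.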
# [16] = target: THRB (gene 7068) (UniProt P10828); experiment: TOX21_TRB_BLA_Agonist_Followup_ratio: Tox21 Thyroid Hormone Receptor beta Agonism Beta-lactamase (BLA) Follow-Up Assay, Ratio (AID 2283954)
# THRB (gene 7068), sequence (P10828 whole entry, looked up, the tested form may be a part): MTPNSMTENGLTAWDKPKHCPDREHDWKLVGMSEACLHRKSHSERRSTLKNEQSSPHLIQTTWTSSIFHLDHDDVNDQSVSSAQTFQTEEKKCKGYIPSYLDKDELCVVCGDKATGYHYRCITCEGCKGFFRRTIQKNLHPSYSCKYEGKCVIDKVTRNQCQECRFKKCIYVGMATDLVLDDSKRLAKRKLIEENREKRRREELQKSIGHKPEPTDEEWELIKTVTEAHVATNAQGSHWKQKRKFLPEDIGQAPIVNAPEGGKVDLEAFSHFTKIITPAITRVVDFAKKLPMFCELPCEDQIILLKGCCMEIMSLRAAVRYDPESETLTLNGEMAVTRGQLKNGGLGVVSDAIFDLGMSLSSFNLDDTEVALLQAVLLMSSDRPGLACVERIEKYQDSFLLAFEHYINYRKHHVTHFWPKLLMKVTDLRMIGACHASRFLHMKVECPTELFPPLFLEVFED
# Method in brief: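 Agonist mode: compounds (11-point, triplicate) incubated 18 h with HEK293T cells carrying GAL4-DBD/human TRβ-LBD and UAS-β-lactamase. Blue/green (460/530 nm) FRET ratio read after 2 h CCF4-AM loading; CellTiter-Glo viability run in the same plates.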
# [17] = target: THRB (gene 7068) (UniProt P10828); experiment: TOX21_TRB_COA_Agonist_Followup_ratio: Tox21 Thyroid Hormone Receptor beta Agonism through Coactivator Recruitment Follow-Up Assay, Ratio (AID 2283963; active = hit-call score of the fitted dose curve at least 0.9, where 1 is the maximum; inactive = score below 0.9)
# Method in brief: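 Cell-free TR-FRET coactivator recruitment: GST-tagged TRβ LBD (5.0 nM) with 0.10% BSA incubated with compound, then fluorescein-SRC-2 peptide (200 nM) and Tb-anti-GST antibody (2 nM) added. 520:495 nm ratio normalized to DMSO (0%) and T3 (100%).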
smiles,measurement,setting,value
CCCCCCCCCOS(=O)(=O)O,outcome,[1],inactive
CCCCCCCCCO,outcome,[2],inactive
same,outcome,[1],inactive
CCCCCCCCCCOC(=O)c1ccccc1C(=O)OCCCCCCCC,AC50,[3],45.7 µM (active)
same,AC50,[4],41.3 µM (active)
same,AC50,[5],40.4 µM (active)
same,AC50,[6],44 µM (active)
same,outcome,[7],inactive
same,outcome,[8],inactive
same,AC50,[9],33.3 µM (active)
same,outcome,[10],inactive
same,AC50,[11],39.1 µM (active)
same,outcome,[12],inactive
same,AC50,[13],43 µM (active)
[Na+],AC50,[2],5.73 µM (active)
same,outcome,[1],inactive
C=C(C)C(=O)OCCC(F)(F)C(F)(F)C(F)(F)C(F)(F)C(F)(F)C(F)(F)C(F)(F)C(F)(F)F,outcome,[2],inactive
CC(=O)OC(C)(C)C,outcome,[2],inactive
same,outcome,[1],inactive
O=c1cc(-c2ccc(O)cc2)oc2cc(O)cc(O)c12,outcome,[2],inactive
same,outcome,[1],inactive
COC(=O)c1cccc(C(=O)OC)c1,outcome,[4],inactive
same,outcome,[5],inactive
same,outcome,[6],inactive
same,outcome,[10],inactive
same,outcome,[11],inactive
same,outcome,[12],inactive
same,outcome,[13],inactive
CCCCCC1CCC(=O)O1 (stereo not given),outcome,[2],inactive
same,outcome,[1],inactive
CCCCCC(=O)O[C@]1(C(C)=O)CC[C@H]2[C@@H]3CCC4=CC(=O)CC[C@]4(C)[C@H]3CC[C@@]21C,outcome,[2],inactive
same,outcome,[1],inactive
CCC(C)COC(=O)CC(C)C (stereo not given),outcome,[2],inactive
CCCCCCOc1ccc(O)cc1,outcome,[2],inactive
same,outcome,[1],inactive
O=S(=O)(O)C(F)(F)C(F)(F)OC(F)(F)C(F)(F)F,outcome,[2],inactive
CCCCCCC(C)O (stereo not given),outcome,[14],inactive
same,outcome,[15],inactive
same,outcome,[16],inactive
same,outcome,[17],inactive
c1ccc(Cc2ccccc2)cc1,outcome,[2],inactive
same,outcome,[1],inactive
CC/C(=C(\c1ccccc1)c1ccc(OCCN(C)C)cc1)c1ccccc1,outcome,[2],inactive
same,AC50,[1],36.2 µM (active)
same,outcome,[1],inactive
